In experiment [1] the target is Serine/threonine-protein kinase MRCK beta (Homo sapiens) (UniProt Q9Y5S2). The settings on record: at 1 µM.
Experiment [2] has the same target. The settings on record: at 10 µM.
For experiment [3], the target named is Ribosomal protein S6 kinase alpha-5 (Homo sapiens) (UniProt O75582). The settings on record: at 1 µM.
The target is the same in experiment [4]. The settings on record: at 10 µM.
In experiment [5] the target is Ribosomal protein S6 kinase alpha-4 (Homo sapiens) (UniProt O75676). The settings on record: at 1 µM.
Experiment [6] has the same target. The settings on record: at 10 µM.
Experiment [7] deals with SRSF protein kinase 3 (Homo sapiens) (UniProt Q9UPE1). The settings on record: at 1 µM.
Experiment [8] has the same target. The conditions noted are these: at 10 µM.
Experiment [9] deals with T1, Serine/threonine-protein kinase 4 (Homo sapiens) (UniProt Q13043).
T1 sequence (whole entry): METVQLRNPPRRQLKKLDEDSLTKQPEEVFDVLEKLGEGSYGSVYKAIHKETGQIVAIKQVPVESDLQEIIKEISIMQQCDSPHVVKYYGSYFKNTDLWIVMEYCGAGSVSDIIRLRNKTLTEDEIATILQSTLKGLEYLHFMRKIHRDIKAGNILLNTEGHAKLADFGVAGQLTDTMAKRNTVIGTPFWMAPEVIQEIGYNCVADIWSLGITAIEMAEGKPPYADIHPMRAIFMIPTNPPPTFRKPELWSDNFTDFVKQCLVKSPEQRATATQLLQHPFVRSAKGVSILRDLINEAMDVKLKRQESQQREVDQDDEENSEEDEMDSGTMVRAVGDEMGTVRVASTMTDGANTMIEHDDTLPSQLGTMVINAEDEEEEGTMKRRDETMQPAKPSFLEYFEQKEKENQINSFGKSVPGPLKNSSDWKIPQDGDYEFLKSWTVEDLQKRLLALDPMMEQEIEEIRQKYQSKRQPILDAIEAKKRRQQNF
The settings on record: at 1 µM.

Experiment [10] deals with T1, Serine/threonine-protein kinase 4 (Homo sapiens). The settings on record: at 10 µM.
Experiment [11] has as its target T2, Serine/threonine-protein kinase 3 (Homo sapiens) (UniProt Q13188).
T2 sequence (whole entry): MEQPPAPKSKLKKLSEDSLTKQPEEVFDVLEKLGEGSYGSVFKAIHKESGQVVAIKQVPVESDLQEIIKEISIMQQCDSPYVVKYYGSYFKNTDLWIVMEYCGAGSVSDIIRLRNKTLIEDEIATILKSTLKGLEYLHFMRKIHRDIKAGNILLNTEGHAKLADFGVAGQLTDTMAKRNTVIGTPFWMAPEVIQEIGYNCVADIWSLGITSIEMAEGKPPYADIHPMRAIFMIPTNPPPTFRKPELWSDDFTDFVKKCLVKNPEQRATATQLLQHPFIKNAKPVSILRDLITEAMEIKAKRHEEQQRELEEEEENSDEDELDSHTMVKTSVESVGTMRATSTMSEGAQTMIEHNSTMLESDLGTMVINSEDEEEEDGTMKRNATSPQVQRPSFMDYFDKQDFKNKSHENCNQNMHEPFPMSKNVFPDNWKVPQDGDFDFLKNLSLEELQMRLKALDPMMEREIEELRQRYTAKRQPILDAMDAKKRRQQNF
The conditions noted are these: at 1 µM.

Experiment [12] concerns the target T2, Serine/threonine-protein kinase 3 (Homo sapiens). The settings on record: at 10 µM.
The target of experiment [13] is Serine/threonine-protein kinase 24 (Homo sapiens) (UniProt Q9Y6E0). The settings on record: at 1 µM.
Experiment [14] shares this target. The settings on record: at 10 µM.
Experiment [15] has as its target T3, Tyrosine-protein kinase Mer (Homo sapiens) (UniProt Q12866).
T3 sequence (whole entry): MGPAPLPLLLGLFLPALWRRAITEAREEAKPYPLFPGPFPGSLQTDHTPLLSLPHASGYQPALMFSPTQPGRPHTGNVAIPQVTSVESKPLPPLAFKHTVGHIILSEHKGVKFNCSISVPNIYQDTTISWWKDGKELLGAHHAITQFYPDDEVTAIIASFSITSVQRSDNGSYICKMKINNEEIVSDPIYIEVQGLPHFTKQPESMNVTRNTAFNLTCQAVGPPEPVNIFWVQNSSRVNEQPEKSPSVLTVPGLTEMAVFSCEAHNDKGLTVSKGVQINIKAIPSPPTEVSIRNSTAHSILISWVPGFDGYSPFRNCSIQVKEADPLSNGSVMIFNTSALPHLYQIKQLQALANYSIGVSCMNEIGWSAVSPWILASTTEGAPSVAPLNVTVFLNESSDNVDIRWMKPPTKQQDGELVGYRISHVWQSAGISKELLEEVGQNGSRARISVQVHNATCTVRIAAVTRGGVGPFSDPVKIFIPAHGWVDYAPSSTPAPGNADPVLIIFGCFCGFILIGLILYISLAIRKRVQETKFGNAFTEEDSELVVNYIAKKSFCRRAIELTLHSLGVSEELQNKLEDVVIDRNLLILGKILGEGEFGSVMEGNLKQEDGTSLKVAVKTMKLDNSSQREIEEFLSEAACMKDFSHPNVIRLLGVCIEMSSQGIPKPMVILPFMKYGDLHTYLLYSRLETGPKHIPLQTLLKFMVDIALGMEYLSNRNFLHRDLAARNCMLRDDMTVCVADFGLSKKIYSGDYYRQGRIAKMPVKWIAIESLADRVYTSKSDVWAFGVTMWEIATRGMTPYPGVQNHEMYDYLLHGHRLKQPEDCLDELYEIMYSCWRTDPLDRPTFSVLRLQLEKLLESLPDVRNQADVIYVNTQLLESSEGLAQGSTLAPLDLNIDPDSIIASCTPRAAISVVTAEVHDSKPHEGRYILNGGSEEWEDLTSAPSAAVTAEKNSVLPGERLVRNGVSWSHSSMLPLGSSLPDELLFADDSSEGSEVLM
The conditions noted are these: at 1 µM.

Experiment [16] concerns the target T3, Tyrosine-protein kinase Mer (Homo sapiens). The conditions noted are these: at 10 µM.
Experiment [17] has as its target Hepatocyte growth factor receptor (Homo sapiens) (UniProt P08581). The settings on record: at 1 µM.
The target is the same in experiment [18]. The settings on record: at 10 µM.
Experiment [19] deals with MAP kinase-interacting serine/threonine-protein kinase 2 (Homo sapiens) (UniProt Q9HBH9). The conditions noted are these: at 1 µM.
For experiment [20] the target is unchanged. The settings on record: at 10 µM.

Structures are written as SMILES.

Sequence of Ribosomal protein S6 kinase alpha-5 (Homo sapiens) (O75582 whole entry, looked up): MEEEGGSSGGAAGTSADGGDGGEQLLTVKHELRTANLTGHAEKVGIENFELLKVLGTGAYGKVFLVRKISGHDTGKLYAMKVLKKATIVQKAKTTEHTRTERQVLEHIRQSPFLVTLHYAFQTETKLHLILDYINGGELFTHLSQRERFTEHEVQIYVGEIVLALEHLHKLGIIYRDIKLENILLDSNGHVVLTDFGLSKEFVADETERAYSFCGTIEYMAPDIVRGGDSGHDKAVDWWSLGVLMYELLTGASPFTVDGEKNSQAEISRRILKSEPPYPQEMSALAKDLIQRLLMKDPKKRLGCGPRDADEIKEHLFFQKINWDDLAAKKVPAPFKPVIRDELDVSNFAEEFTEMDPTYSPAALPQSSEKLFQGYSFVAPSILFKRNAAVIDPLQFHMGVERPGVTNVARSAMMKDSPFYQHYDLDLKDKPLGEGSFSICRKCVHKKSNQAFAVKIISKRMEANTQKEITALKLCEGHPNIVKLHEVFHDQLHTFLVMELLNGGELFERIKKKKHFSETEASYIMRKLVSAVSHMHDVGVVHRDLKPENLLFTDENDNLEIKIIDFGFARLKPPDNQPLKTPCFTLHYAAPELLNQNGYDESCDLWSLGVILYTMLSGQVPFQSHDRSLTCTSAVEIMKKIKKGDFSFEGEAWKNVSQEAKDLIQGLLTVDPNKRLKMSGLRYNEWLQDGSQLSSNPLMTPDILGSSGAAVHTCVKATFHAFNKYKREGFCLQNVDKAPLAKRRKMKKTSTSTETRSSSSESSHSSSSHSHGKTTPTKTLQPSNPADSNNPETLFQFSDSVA
Sequence of Serine/threonine-protein kinase MRCK beta (Homo sapiens) (Q9Y5S2 whole entry): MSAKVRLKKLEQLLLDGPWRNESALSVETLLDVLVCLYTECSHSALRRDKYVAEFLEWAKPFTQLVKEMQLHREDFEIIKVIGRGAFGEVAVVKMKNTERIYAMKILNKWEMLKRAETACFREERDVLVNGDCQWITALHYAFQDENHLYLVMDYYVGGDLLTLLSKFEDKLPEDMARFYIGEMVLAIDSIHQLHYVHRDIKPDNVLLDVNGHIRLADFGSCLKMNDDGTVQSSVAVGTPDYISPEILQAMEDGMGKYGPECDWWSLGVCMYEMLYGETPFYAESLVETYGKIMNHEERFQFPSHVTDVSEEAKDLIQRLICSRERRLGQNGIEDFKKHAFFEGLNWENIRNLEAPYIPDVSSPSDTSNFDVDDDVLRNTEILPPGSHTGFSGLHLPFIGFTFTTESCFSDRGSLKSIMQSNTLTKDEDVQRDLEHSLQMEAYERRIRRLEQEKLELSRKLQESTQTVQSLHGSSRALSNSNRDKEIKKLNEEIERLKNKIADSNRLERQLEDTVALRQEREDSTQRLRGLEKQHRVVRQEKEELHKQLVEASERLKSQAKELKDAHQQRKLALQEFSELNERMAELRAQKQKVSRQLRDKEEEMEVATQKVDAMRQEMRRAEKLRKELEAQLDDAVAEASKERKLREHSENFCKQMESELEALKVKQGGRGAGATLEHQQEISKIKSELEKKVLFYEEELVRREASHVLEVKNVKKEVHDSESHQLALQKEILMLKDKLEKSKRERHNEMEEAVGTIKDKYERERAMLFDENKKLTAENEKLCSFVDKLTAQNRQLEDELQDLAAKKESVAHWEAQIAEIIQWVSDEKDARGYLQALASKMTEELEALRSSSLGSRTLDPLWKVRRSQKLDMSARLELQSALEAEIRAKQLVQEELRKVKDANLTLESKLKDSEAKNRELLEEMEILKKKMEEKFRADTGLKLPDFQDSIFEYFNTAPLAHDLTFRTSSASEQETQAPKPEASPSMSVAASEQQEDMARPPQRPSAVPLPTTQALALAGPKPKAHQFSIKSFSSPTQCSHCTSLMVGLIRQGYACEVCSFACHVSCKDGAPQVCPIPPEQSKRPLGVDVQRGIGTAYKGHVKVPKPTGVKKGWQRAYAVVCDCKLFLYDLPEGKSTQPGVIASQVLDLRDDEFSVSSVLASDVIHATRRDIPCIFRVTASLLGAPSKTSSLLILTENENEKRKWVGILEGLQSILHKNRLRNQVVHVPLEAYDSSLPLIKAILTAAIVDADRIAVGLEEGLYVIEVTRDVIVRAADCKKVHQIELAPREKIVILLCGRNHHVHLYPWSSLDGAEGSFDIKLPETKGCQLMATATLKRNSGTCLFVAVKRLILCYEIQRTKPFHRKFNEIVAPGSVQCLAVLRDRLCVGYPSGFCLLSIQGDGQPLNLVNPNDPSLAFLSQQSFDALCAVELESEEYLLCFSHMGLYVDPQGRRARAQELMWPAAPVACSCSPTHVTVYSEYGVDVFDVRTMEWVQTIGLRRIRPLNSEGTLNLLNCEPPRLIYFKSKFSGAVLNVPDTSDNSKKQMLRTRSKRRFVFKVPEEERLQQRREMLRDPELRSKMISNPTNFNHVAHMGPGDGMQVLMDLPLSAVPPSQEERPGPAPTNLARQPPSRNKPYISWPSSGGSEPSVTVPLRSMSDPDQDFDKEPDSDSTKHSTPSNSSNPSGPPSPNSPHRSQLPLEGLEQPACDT
Sequence of Serine/threonine-protein kinase 24 (Homo sapiens) (Q9Y6E0 whole entry, looked up): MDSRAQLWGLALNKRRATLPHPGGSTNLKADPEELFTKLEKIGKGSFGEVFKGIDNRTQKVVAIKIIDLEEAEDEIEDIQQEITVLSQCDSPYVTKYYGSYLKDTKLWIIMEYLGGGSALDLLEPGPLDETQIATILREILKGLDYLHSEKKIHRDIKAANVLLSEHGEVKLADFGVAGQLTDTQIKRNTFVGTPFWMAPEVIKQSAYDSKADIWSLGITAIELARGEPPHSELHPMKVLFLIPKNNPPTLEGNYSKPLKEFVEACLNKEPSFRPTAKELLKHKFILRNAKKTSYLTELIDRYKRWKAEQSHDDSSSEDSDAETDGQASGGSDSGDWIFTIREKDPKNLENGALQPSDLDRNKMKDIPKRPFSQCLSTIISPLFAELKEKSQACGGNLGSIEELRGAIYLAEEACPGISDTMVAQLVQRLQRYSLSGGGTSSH
Sequence of Hepatocyte growth factor receptor (Homo sapiens) (P08581 whole entry): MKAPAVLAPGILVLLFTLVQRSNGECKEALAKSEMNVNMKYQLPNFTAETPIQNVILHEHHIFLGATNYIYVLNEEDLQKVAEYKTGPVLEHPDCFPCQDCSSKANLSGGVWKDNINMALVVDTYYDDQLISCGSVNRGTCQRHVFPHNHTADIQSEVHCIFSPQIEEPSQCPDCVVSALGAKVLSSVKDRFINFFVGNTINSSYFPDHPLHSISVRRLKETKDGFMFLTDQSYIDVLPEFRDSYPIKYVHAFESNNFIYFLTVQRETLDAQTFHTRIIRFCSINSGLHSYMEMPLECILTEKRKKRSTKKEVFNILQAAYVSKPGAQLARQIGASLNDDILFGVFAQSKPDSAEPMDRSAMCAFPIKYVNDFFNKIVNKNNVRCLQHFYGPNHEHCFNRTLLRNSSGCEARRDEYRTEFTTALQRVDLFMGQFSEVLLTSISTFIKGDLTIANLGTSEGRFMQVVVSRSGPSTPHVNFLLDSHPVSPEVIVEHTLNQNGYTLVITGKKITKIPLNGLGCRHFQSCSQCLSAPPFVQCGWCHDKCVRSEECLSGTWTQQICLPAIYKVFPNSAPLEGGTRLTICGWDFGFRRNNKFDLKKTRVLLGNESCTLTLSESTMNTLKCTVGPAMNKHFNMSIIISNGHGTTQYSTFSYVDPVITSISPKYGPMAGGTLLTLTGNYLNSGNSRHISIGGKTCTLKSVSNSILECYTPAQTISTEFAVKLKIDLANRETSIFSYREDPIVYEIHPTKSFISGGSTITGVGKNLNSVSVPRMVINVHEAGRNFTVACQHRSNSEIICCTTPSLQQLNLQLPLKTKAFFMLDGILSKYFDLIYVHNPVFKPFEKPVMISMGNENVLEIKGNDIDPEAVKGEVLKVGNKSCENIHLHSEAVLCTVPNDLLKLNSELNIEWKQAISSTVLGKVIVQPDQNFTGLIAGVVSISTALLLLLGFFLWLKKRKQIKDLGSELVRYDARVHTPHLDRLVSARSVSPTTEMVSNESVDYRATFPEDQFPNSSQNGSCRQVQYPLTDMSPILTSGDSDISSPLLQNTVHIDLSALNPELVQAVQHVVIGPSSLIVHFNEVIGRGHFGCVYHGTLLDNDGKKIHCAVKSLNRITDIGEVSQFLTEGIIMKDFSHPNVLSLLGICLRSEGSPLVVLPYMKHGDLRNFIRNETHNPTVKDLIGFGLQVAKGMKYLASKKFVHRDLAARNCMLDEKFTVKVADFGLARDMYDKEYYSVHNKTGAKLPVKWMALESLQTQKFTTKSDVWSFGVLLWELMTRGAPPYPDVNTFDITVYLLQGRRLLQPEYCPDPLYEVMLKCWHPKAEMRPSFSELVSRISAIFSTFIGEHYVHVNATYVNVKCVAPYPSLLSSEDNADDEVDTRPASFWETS
Sequence of MAP kinase-interacting serine/threonine-protein kinase 2 (Homo sapiens) (Q9HBH9 whole entry, looked up): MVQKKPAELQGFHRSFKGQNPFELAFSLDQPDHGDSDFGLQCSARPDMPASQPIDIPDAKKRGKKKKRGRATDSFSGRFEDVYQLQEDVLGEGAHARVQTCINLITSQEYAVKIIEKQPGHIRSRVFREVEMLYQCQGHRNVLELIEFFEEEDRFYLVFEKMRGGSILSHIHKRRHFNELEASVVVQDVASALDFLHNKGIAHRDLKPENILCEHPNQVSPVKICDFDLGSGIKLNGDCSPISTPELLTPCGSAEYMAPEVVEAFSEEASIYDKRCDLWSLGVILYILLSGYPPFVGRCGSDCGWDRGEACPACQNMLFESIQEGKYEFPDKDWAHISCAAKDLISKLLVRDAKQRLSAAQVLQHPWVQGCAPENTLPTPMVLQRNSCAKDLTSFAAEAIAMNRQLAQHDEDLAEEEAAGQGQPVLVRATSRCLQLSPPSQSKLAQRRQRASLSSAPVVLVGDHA

As a reminder, the residual activity is the signal under treatment as a percentage of the control signal. With `O=C1Nc2cc(Br)ccc2/C1=C1/Nc2ccccc2/C1=N\O`, the residual activity was 83% in [1]; 87% in experiment [2]; 72% in experiment [3]; 78% in [4]; 60% in experiment [5]; 55% in [6]. Besides, the residual activity in experiment [7] is 93%; in experiment [8], 102%; in experiment [9], 8%; in experiment [10], -1%; in experiment [11], 10%; in experiment [12], 5%. For the same molecule, the residual activity in experiment [13] is 62%; in [14], 70%; in experiment [15], 26%; in [16], 4%; in experiment [17], 118%; in [18], 97%. In addition, the residual activity was 62% in experiment [19] and 77% in experiment [20].

Consider `CC(C)n1cnc2/c(=N/c3cccc(Cl)c3)nc(NCCO)[nH]c21`, for which the residual activity in [1] turned out to be 85%; in [2], 82%; in [3], 62%; in [4], 50%; in experiment [5], 57%; in experiment [6], 37%. Moreover, the residual activity in experiment [7] came to 61%; in experiment [8] it was 19%; in experiment [9], 61%; in experiment [10], 58%; in experiment [11] it was 71%; in experiment [12], 36%. The residual activity was 62% in experiment [13]; 29% in experiment [14]; 54% in experiment [15]; 10% in [16]; 87% in experiment [17]; 47% in [18]. The residual activity in experiment [19] turned out to be 95%; in [20], 77%.

As to `COc1cc2ncnc(Nc3ccc(O)c(Br)c3)c2cc1OC`, the residual activity in [1] turned out to be 91%; in [2] it was 71%; in [3], 117%; in experiment [4] it was 108%; in experiment [5], 83%; in experiment [6], 72%. The residual activity in experiment [7] is 95%; in experiment [8], 90%; in experiment [9] it was 81%; in [10] it was 55%; in [11] it was 97%; in experiment [12], 70%. Further, the residual activity in experiment [13] came to 54%; in experiment [14], 43%; in experiment [15], 69%; in [16] it was 16%; in [17] it was 86%; in [18], 72%. The residual activity in experiment [19] stood at 10%; in experiment [20] it was 6%.

As for `C[C@@H](N)[C@H]1CC[C@H](C(=O)Nc2ccncc2)CC1`, the residual activity in experiment [1] amounted to 95%; in experiment [2] it was 69%; in experiment [3], 90%; in experiment [4] it was 50%; in experiment [5], 82%; in experiment [6] it was 58%. Moreover, the residual activity was determined as 96% in experiment [7]; 98% in experiment [8]; 105% in experiment [9]; 79% in experiment [10]; 111% in [11]; 105% in [12]. The residual activity in experiment [13] amounted to 98%; in experiment [14] it was 92%; in experiment [15], 93%; in experiment [16], 101%; in [17] it was 132%; in experiment [18], 131%. Besides, the residual activity turned out to be 106% in experiment [19] and 77% in experiment [20].

As for `Cc1ccc(S(=O)(=O)/C=C/C#N)cc1`, the residual activity in [1] is 89%; in experiment [2] it was 92%; in [3], 111%; in [4], 125%; in experiment [5], 105%; in experiment [6], 99%. Further, the residual activity in experiment [7] is 100%; in [8], 102%; in [9], 79%; in experiment [10], 109%; in experiment [11], 99%; in [12], 95%. Also, the residual activity in experiment [13] stood at 86%; in experiment [14], 88%; in [15], 101%; in experiment [16], 108%; in experiment [17], 96%; in experiment [18], 123%. Further, the residual activity in experiment [19] came to 98%; in experiment [20], 101%.

Regarding `CC(=O)O/N=C1\C(=C2\C(=O)Nc3cc(Br)ccc32)Nc2ccccc21`, the residual activity came to 96% in experiment [1]; 91% in [2]; 99% in [3]; 85% in experiment [4]; 100% in experiment [5]; 74% in [6]. Also, the residual activity in experiment [7] is 96%; in [8] it was 102%; in [9], 50%; in experiment [10] it was 23%; in experiment [11] it was 65%; in experiment [12], 18%. The residual activity was 85% in experiment [13]; 74% in experiment [14]; 39% in [15]; 6% in [16]; 89% in [17]; 81% in experiment [18]. Further, the figures for the residual activity in experiment [19] and in experiment [20] were 101% and 92%, respectively.

Regarding `CC(C)n1cnc2c(NCc3ccccc3)nc(NCCCO)nc21`, the residual activity in experiment [1] stood at 88%; in experiment [2], 88%; in [3] it was 110%; in experiment [4], 110%; in experiment [5] it was 102%; in experiment [6], 97%. The residual activity in [7] is 106%; in [8], 76%; in experiment [9] it was 102%; in [10], 102%; in [11], 111%; in experiment [12] it was 99%. The residual activity in [13] was 77%; in [14] it was 69%; in experiment [15], 98%; in experiment [16] it was 82%; in experiment [17] it was 101%; in experiment [18], 79%. Also, the residual activity came to 90% in experiment [19] and 80% in experiment [20].
